The list is not random: actives were taken first. Their share in the collection is about 11%.
PLK1 PBD block – PLK1 (human) polo-box domain binding inhibition | P53350 | Plk1 PBD binding of FITC phosphopeptide, fluorescence polarization | Potency, µM, inactives show max response, negative = inhibition, hits mostly inhibitors | 360,000 tested, 2.8% active; further: series mostly up to about 57 µM; on the % scale 0 is the no-effect control and ±100 the full control effect; nearly all actives have a fitted effect of over 65% in size
BAZ2B block – inhibitors of human BAZ2B bromodomain | Potency, µM (top dose mostly 114 µM), for inactives: at the top dose activity change, negative = inhibition, hits mostly inhibitors | Q9UIF8 | AID 504333 | AlphaScreen BAZ2B-H3K14Ac peptide displacement | 360,000 tested, 4.4% active; further: on the % scale 0 is the no-effect control and ±100 the full control effect; nearly all actives have a fitted effect of over 60% in size
Target sequence (Q9UIF8 whole entry, looked up): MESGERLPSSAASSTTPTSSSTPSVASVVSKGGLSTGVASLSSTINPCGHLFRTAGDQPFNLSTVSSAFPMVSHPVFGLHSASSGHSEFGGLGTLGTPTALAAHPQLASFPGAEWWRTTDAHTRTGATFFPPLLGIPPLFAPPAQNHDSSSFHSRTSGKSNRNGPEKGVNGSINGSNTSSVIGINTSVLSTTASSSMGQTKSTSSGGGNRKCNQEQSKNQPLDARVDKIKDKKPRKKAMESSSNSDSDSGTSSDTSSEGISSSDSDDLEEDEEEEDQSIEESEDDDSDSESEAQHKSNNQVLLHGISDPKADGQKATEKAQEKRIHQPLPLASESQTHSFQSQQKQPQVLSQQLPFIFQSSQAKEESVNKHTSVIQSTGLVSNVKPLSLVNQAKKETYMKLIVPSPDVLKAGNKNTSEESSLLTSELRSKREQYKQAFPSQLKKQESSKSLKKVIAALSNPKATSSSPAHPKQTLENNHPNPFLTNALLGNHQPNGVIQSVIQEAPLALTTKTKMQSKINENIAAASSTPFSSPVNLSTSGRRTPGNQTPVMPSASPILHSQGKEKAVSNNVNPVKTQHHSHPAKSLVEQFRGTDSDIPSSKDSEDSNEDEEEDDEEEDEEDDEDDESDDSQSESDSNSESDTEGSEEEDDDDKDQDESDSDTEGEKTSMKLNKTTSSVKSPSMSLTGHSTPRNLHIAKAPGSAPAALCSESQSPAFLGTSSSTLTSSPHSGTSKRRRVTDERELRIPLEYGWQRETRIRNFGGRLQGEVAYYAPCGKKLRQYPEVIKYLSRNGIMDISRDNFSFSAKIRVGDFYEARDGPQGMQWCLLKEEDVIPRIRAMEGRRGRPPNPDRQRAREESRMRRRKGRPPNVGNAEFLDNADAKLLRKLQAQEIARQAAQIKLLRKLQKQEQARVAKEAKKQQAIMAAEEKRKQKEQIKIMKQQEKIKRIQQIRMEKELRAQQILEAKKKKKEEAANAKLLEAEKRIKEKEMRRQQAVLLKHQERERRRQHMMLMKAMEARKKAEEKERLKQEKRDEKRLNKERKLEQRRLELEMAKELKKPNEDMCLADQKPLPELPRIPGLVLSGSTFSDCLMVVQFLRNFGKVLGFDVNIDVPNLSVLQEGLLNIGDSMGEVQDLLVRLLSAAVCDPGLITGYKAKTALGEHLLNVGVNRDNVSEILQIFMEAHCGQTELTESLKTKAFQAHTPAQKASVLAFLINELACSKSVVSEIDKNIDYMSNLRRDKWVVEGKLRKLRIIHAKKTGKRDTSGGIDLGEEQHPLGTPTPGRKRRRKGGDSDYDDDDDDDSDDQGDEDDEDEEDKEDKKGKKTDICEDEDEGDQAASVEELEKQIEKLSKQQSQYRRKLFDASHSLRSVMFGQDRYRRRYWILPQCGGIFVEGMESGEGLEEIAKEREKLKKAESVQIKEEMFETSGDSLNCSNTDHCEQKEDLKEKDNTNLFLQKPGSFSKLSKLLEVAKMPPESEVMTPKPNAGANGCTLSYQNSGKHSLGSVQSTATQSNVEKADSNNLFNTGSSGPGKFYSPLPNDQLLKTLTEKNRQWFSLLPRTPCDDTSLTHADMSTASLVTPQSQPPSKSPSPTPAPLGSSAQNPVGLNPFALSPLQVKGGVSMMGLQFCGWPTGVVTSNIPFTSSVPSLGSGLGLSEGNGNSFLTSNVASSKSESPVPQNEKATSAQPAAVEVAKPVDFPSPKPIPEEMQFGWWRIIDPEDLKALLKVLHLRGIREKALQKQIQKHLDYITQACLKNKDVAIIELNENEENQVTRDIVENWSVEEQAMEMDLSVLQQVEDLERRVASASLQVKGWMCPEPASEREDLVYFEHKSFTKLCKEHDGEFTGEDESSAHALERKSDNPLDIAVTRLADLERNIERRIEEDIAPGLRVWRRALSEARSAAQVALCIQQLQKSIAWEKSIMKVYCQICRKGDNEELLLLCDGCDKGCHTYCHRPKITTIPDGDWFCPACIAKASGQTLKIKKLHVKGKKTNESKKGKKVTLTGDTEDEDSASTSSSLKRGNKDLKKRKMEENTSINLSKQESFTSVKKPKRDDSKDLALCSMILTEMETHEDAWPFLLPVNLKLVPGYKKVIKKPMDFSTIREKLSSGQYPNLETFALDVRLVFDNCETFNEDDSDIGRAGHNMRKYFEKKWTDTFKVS
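Complex of BAZ2B and biotin-H3K14Ac (50 nM apiece) forms over 30 min at RT, then faces library compounds up to 110 uM for another 30 min; AlphaScreen beads added, 20 min dark incubation, luminescence read.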
G9a inh – blocks human histone lysine methyltransferase G9a. Q96KQ7. G9a H3K9 monomethylation, AlphaScreen, 2 h. Potency, µM (top dose mostly 102 µM), for the others: at the highest dose activity, negative = inhibition, actives largely listed as inhibitors. 350,000 tested, 8.8% active; further: on the % scale 0 is the no-effect control and ±100 the full control effect; nearly all actives have a fitted effect of over 75% in size
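Using a bead-based AlphaScreen, monomethylated H3K9 product from 2 h room-temperature reactions (G9a 20 nM, peptide 500 nM, SAM 20 uM) was detected with 0.5 ug/mL rabbit anti-H3K9me1 antibody.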
HP1b binding inh – HP1-beta chromodomain-methylated histone interaction inhibition; AID 540317; Potency, µM (top dose mostly 114 µM), for inactives: top-dose activity change, negative = inhibition, actives largely listed as inhibitors; AlphaScreen HP1-beta / biotin-H3K9me3 peptide binding; 390,000 tested, 0.56% active; further: nearly all actives have a fitted effect of over 70% in size
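HP1-beta protein (50 nM final) preincubated 30 min at room temperature with biotinylated H3(1-18)K9me3 peptide (50 nM) in PBS pH 7.4, 0.01% Tween-20, then compound added for 30 min. AlphaScreen streptavidin donor/nickel chelate acceptor beads (10 ug/mL final), 30 min dark, luminescence read.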
JMJD2A Tudor inh – blocks the human JMJD2A Tudor domain; 390,000 tested, 4.4% active; O75164; AlphaScreen JMJD2A-Tudor / H3K4me3 peptide binding; Potency, µM (series often up to 114 µM), for inactives: at the top dose activity change, negative = inhibition, usual class: inhibitors; AID 504339; further: on the % scale 0 is the no-effect control and ±100 the full control effect; nearly all actives have a fitted effect of over 50% in size
VDR inh – blocks the human vitamin D receptor. AID 504847. Potency, µM, without a hit: max response, negative = inhibition, usual class: inhibitors. P11473. VDR-SRC2-3 peptide fluorescence polarization, 2 h. 400,000 tested, 0.93% active; further: on the % scale 0 is the no-effect control and ±100 the full control effect
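Compounds are added to VDR with labelled SRC2-3 coactivator peptide and held 2 h at room temperature. Inhibition of the VDR–peptide interaction is then read as a change in fluorescence polarization.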
* = called active by the depositor; [ ] = dose if it differs, or a comment. The call rests on the fitted dose curve; in most records, active means well fitted curve in the direction sought with a large enough effect; inconclusive means small, poorly fitted or top-dose-only effect, or another doubt; inactive means no such curve, though single readings can be large; an effect the other way counts as inactive or inconclusive. Potency means the concentration at half of the fitted maximal effect.

`Cc1ccccc1NC(=O)c1cc(C(=O)c2cc(Cl)ccc2O)cn(-c2ccccc2C)c1=O` gave PLK1 PBD block 0%, BAZ2B block -7%, G9a inh -3%[59 µM], HP1b binding inh -5%, JMJD2A Tudor inh -35% and VDR inh -14%.
For CN(C)c1ccc(C(=O)/C=C/c2ccc(Br)cc2)cc1 the results were PLK1 PBD block -7%, BAZ2B block -5%, G9a inh inconclusive, HP1b binding inh 40%, JMJD2A Tudor inh -26% and VDR inh 3%.
For COc1cccc(N(C(=O)CNC(=O)c2ccco2)C(C(=O)NC2CCCC2)c2ccco2)c1 (stereo not given) the results were PLK1 PBD block 0%, BAZ2B block -7%, G9a inh 10%, HP1b binding inh 19%, JMJD2A Tudor inh -5% and VDR inh -3%.
Screening COc1ccc(OC)c(C2/C(=C(/O)c3cnn(-c4ccccc4)c3C)C(=O)C(=O)N2CCN(C)C)c1 (stereo not given) returned PLK1 PBD block -2%, BAZ2B block 50µM*, G9a inh inconclusive, HP1b binding inh 25%, JMJD2A Tudor inh -4% and VDR inh -6%.
`CC(=O)c1ccc(NC(=O)CSc2ccc3nc(-c4ccccc4)cn3n2)cc1` gave BAZ2B block -3%, G9a inh 9%[59 µM], HP1b binding inh 31%[57 µM], JMJD2A Tudor inh -3% and VDR inh 6%.
For CCOc1cccc(-c2nn(-c3ccccc3)cc2/C=C(/C#N)C(=O)NCCCn2ccnc2)c1 the results were PLK1 PBD block 0%, BAZ2B block 35µM*, G9a inh inconclusive, HP1b binding inh inconclusive, JMJD2A Tudor inh inconclusive and VDR inh 14%.
`Cc1ccc(S(=O)(=O)N2[C@@H](c3ccc(Cl)cc3)C(C(=O)O)=C[C@H]2CC2CCCC2)cc1` gave PLK1 PBD block 19µM*, HP1b binding inh 19%, JMJD2A Tudor inh -12% and VDR inh -24%.
Screening CSC1=C(C#N)C(c2ccccc2Cl)C2=C(N1)c1ccccc1C2=O (stereo not given) returned PLK1 PBD block inconclusive, BAZ2B block -31%[57.1 µM], G9a inh 16µM*, HP1b binding inh inconclusive, JMJD2A Tudor inh 32µM* and VDR inh inconclusive.
CC(=Nc1ccccc1)C1=C(O)C(Cc2ccc(O)cc2)NC1=O (stereo not given) was read as PLK1 PBD block -11%, HP1b binding inh 6%, JMJD2A Tudor inh -10% and VDR inh -9%.
Screening O=S1(=O)C[C@H](N2CCCC2)[C@@H](COCc2ccccc2)N1 returned PLK1 PBD block -15%.
O=C(O)c1ccccc1NS(=O)(=O)c1ccc(NN=Cc2ccc(F)cc2)c([N+](=O)[O-])c1 was read as PLK1 PBD block 24µM*, HP1b binding inh inconclusive, JMJD2A Tudor inh 45µM* and VDR inh -24%.
Screening Cc1ccc2cccc(NC(=O)C(F)(F)F)c2n1 returned PLK1 PBD block -7%, BAZ2B block 1%, G9a inh -3%[12.7 µM], HP1b binding inh 70%, JMJD2A Tudor inh -28% and VDR inh 4%.
Cc1ccc(C)c(NC(=O)CCC(=O)NNS(=O)(=O)c2ccc(Cl)cc2)c1 was read as PLK1 PBD block inconclusive, BAZ2B block 4%, G9a inh inconclusive, HP1b binding inh 59%, JMJD2A Tudor inh -2% and VDR inh -7%.
COc1cc(C2CC(=O)c3c(ccc4ccccc34)N2)ccc1O (stereo not given) was read as PLK1 PBD block 2%, BAZ2B block -23%, G9a inh 11µM*, HP1b binding inh 5%, JMJD2A Tudor inh -17% and VDR inh 10%.
For COc1cccc(C2c3c(ncn(-c4cccc(C#N)c4)c3=N)Oc3ccc4ccccc4c32)c1 (stereo not given) the results were JMJD2A Tudor inh 79µM*.
Screening CCN1CCSc2ccc(C(=O)NC(C)c3ccccc3)cc21 (stereo not given) returned BAZ2B block -39%, G9a inh -32%[59 µM], HP1b binding inh 27%, JMJD2A Tudor inh inconclusive and VDR inh -17%.
`O=C(Nc1sc2c(c1C(=O)O)CCCCC2)c1ccccc1` gave PLK1 PBD block 19µM*, BAZ2B block inconclusive, HP1b binding inh inconclusive, JMJD2A Tudor inh -28% and VDR inh inconclusive.
Screening Cc1nc2scc(-c3cccs3)c2c(=O)[nH]1 returned PLK1 PBD block inconclusive, BAZ2B block 6%, G9a inh inconclusive, HP1b binding inh -5%, JMJD2A Tudor inh -19% and VDR inh -3%.
CN(Cc1ccccc1)C(=O)[C@H]1CCC(=O)N1Cc1ccco1 was read as PLK1 PBD block -6%, BAZ2B block -22%, G9a inh 45µM*, HP1b binding inh 43%, JMJD2A Tudor inh -5% and VDR inh 0%.
Screening COC(=O)c1cc(S(=O)(=O)N2c3ccccc3CC2C)cn1C (stereo not given) returned PLK1 PBD block -15%, BAZ2B block -21%, G9a inh -21%, HP1b binding inh 42%, JMJD2A Tudor inh -14% and VDR inh -12%.
`CNc1cccnc1C=NNC(N)=S` gave PLK1 PBD block -10%, HP1b binding inh 28%, JMJD2A Tudor inh 79µM* and VDR inh -21%.
COc1ccc(C(=O)NC(=S)Nc2ccc(CN3CCOCC3)cc2)cc1Br was read as PLK1 PBD block 3%, BAZ2B block inconclusive, G9a inh 45µM*, HP1b binding inh -10%, JMJD2A Tudor inh inconclusive and VDR inh -14%.
`COc1ccc(/C=C/C(=O)NCC(=O)N=Nc2c(O)[nH]c3ccc([N+](=O)[O-])cc23)cc1` gave PLK1 PBD block -15%, BAZ2B block 79µM*, G9a inh inconclusive, HP1b binding inh 3%, JMJD2A Tudor inh inconclusive and VDR inh 5%.
Cc1ccc(C)c(S(=O)(=O)N2CCN(Cc3cc4c(cc3O)OCO4)CC2)c1 was read as PLK1 PBD block -11%, BAZ2B block 40µM*, G9a inh 1.4µM*, HP1b binding inh -30%, JMJD2A Tudor inh 32µM* and VDR inh -20%.
For c1ccc(N=C2SCCCS2)cc1 the results were PLK1 PBD block -9%.
For Cc1cccc(NC(=O)Cn2ncc3c4ccccc4n(Cc4ccccc4)c3c2=O)c1C the results were BAZ2B block -4%, G9a inh -4%[59 µM], HP1b binding inh 10%, JMJD2A Tudor inh -17% and VDR inh 7%.

From PubChem
